{"source": "ChEMBL document CHEMBL3988442", "about": "“University of Dundee, Small-Polar-MMV Screening Library” (2021)", "note": "Among all 48,000 compounds or so, about 13,000 (27%) showed an effect of 50% or more. This is one part of the list."}
{"test_system": "Wolbachia pipientis", "test": "Anti-Wolbachia Cell-Based Screen", "type": "functional", "parameters": "scale not given: in the data most compounds retested in dose-response had high values", "details": "5 µM", "units": {"Percent Effect": "%"}}
{"smiles": "COCCN1CCCc2sc(C(=O)Nc3ccc(C)nc3)nc21.O=C(O)C(F)(F)F", "Percent Effect": 8.218}
{"smiles": "Cc1cccc(C(C)CNC(=O)N2CCOCC3(CCOCC3)C2)c1", "note": "(stereo not drawn)", "Percent Effect": -15.26}
{"smiles": "O=C(O)C(F)(F)F.O=C([C@H]1COC[C@H]2CN(C3CCCC3)C[C@H]21)N1CCCO1", "Percent Effect": 3.277}
{"smiles": "Cn1nc(CNC(=O)c2ccc3c(c2)OCO3)c2c1CCOC2", "Percent Effect": 123.8}
{"smiles": "Cc1ccc(CNCC2Cn3nncc3CO2)o1", "note": "(stereo not drawn)", "Percent Effect": 84.72}
{"smiles": "COc1cc(NC(=O)NC2CCOCC2)ccc1N1CCOC1=O", "Percent Effect": -14.6}
{"smiles": "COCc1ccc(C(=O)NS(=O)(=O)c2ccc3c(c2)CCC(=O)N3)cc1", "Percent Effect": -28.72}
{"smiles": "CC(C)CCNC(=O)C1CCCN1C(=O)Nc1cccc(F)c1", "note": "(stereo not drawn)", "Percent Effect": 134.2}
{"smiles": "Cc1cccc2[nH]c(C3CCN(C(=O)c4cccnn4)CC3)nc12", "Percent Effect": 19.31}
{"smiles": "COc1ccc(CN2CCN(C(=O)N(C)C)[C@@H]3CS(=O)(=O)C[C@@H]32)cc1F", "Percent Effect": -14.55}
{"smiles": "Cn1c2ccc(F)cc2c2ncn(CCCN(CCO)CCO)c(=O)c21", "Percent Effect": 122.3}
{"smiles": "Cc1noc(Cl)c1CC(=O)N1CCCC(n2cccn2)C1", "note": "(stereo not drawn)", "Percent Effect": -0.9782}
{"smiles": "CCn1cc(NC(=O)NCC2(N3CCOCC3)CCSC2)cn1", "note": "(stereo not drawn)", "Percent Effect": -22.54}
{"smiles": "CCCc1noc(CCC(=O)N2CCCCC2Cn2cc(C)cn2)n1", "note": "(stereo not drawn)", "Percent Effect": 117.6}
{"smiles": "CCOc1ccc(CC(=O)N2CCCC2c2cc(C)on2)cc1", "note": "(stereo not drawn)", "Percent Effect": 5.942}
{"smiles": "CCC(CNC(C)=O)(OC)c1ccccc1", "note": "(stereo not drawn)", "Percent Effect": -7.237}
{"smiles": "COc1cccc(C(=O)NCC2CCN(C(=O)c3ccoc3)CC2)c1", "Percent Effect": -1.127}
{"smiles": "CC(=O)N(Cc1ncc(C)o1)C1CCN(Cc2noc(C)n2)C1", "note": "(stereo not drawn)", "Percent Effect": 3.628}
{"smiles": "Cc1ocnc1C(=O)N1CCC2(CC1)c1nc[nH]c1CCN2CC(C)C", "Percent Effect": 6.768}
{"smiles": "CCN1Cc2nccn2CC(COCc2csc(C)n2)C1.O=C(O)C(F)(F)F.O=C(O)C(F)(F)F", "note": "(stereo not drawn)", "Percent Effect": 99.32}
{"smiles": "N#Cc1cccc(CN2C[C@H](OCC3CCOCC3)[C@H]3COC[C@H]32)c1.O=C(O)C(F)(F)F", "Percent Effect": -3.694}
{"smiles": "O=C(CNC(=O)Nc1c(F)cccc1Oc1ccccc1)NC1CC1", "Percent Effect": -0.6876}
{"smiles": "Cc1noc(C2CCCN(C(=O)c3ccc(Br)cc3F)C2)n1", "note": "(stereo not drawn)", "Percent Effect": 4.795}
{"smiles": "CC(C)N(C)C(=O)c1ccc(Cl)c(NC(=O)CCN2C(=O)CCC2=O)c1", "Percent Effect": -4.274}
{"smiles": "COCCN1C(=O)[C@H]2CC[C@@H]1CN(c1ncccn1)C2", "Percent Effect": -42.86}
{"smiles": "Cc1cc(F)ccc1OC1(C(=O)O)CCN(Cc2cccnc2)CC1", "Percent Effect": 3.989}
{"smiles": "Cc1cc(NC2CCN(c3ccc(F)cc3)CC2)n2nc(C)cc2n1", "Percent Effect": -5.138}
{"smiles": "Cc1ccc(CNC(=O)CCSCc2csc(C)n2)cn1", "Percent Effect": -0.6284}
{"smiles": "CC(C)n1ccnc1CN1CCCN(C(=O)CC2C=CCC2)CC1", "note": "(stereo not drawn)", "Percent Effect": 11}
{"smiles": "COc1cccc(CN2CCN(c3ccc4nncn4n3)C(C)C2)c1", "note": "(stereo not drawn)", "Percent Effect": -8.631}
{"smiles": "Cl.O=C(Nc1cccc(F)c1)C1=NOC2(CCNCC2)C1", "Percent Effect": 1.069}
{"smiles": "c1ncn(CC2CN(Cc3noc(C4CC4)n3)CCO2)n1", "note": "(stereo not drawn)", "Percent Effect": 0.6807}
{"smiles": "CNc1cccc(C2CCCN(C(C)=O)C2)n1", "note": "(stereo not drawn)", "Percent Effect": 2.608}
{"smiles": "CCNC(=O)c1ccc(N2CCCC(c3nccn3C(C)C)C2)nc1", "note": "(stereo not drawn)", "Percent Effect": -0.11}
{"smiles": "COC1COC2(CCN(C(=O)c3cocn3)CC2)C1", "note": "(stereo not drawn)", "Percent Effect": -7.314}
{"smiles": "CCN(CC)C(=O)Nc1cc2c(cc1SC)OCCO2", "Percent Effect": 7.32}
{"smiles": "CC(C)(NCc1cccc(C#N)c1)c1ccc2c(c1)OCO2", "Percent Effect": 0.8425}
{"smiles": "Cc1ccccc1OCCC(=O)N1CCc2nc(C)n(C)c(=O)c2CC1", "Percent Effect": 7.029}
{"smiles": "Cc1noc(C2CCC3(CCN(C(=O)C4=CCCCC4)CC3)O2)n1", "note": "(stereo not drawn)", "Percent Effect": -12.42}
{"smiles": "Cn1ncnc1CNC1CCCc2cc(F)ccc21", "note": "(stereo not drawn)", "Percent Effect": -3.531}
{"smiles": "Clc1ccc(OCCCN2CCOC(Cn3cncn3)C2)cc1", "note": "(stereo not drawn)", "Percent Effect": 88.34}
{"smiles": "COc1ccc2nc(C[C@@H]3C[C@@H](C(C)C)[C@H](CN(C)C)C=C3C)[nH]c2n1", "Percent Effect": -3.892}
{"smiles": "C[C@H](O)CNc1cc(-c2cn[nH]c2)ncn1", "Percent Effect": 139.4}
{"smiles": "CCn1c(C)nnc1CN(C)C1CCN(Cc2nccn2C)C1", "note": "(stereo not drawn)", "Percent Effect": -10.2}
{"smiles": "O=C(O)C(F)(F)F.c1coc(CN2CC[C@H]3O[C@@H](COCC4CC4)CC[C@H]32)c1", "Percent Effect": 103.1}
{"smiles": "CNC(=O)[C@H]1C[C@@H]2CN(C(=O)c3cscn3)C[C@@H]2N1S(C)(=O)=O", "Percent Effect": -14.13}
{"smiles": "CC(C)N1CCc2c(CNC(=O)c3nccn3C)cncc2C1.Cl.Cl.Cl", "Percent Effect": 1.546}
{"smiles": "CC1c2ccc(F)cc2CCN1C(=O)c1[nH]c(=O)[nH]c(=O)c1N", "note": "(stereo not drawn)", "Percent Effect": 98.7}
{"smiles": "O=C(NCCCN1CCN(c2ncccn2)CC1)NCC1CCCO1", "note": "(stereo not drawn)", "Percent Effect": 8.99}
{"smiles": "CS(=O)(=O)N1CCO[C@H]2[C@@H](Oc3ncccc3F)CC[C@@H]21.O=C(O)C(F)(F)F", "Percent Effect": 100.8}
{"smiles": "O=C(O)C(F)(F)F.O=C(c1cnoc1)N1CCC[C@]2(C[C@H](Oc3ncccc3F)CO2)C1", "Percent Effect": -8.736}
{"smiles": "N#CC1COCCN1C(=O)c1ccc2cc[nH]c2c1", "note": "(stereo not drawn)", "Percent Effect": 87.5}
{"smiles": "Cc1nnsc1C(=O)N1CCC2(CC1)c1nc[nH]c1CCN2CC(C)C", "Percent Effect": -5.32}
{"smiles": "COCc1ccccc1CNc1cc(N2CCCC2CO)ncn1", "note": "(stereo not drawn)", "Percent Effect": 1.416}
{"smiles": "CC(C(N)=O)S(=O)(=O)Cc1cc(Cl)c2c(c1)OCO2", "note": "(stereo not drawn)", "Percent Effect": -4.736}
{"smiles": "CCN(C)S(=O)(=O)N1CCCC(c2cccc(C(=O)O)c2)C1", "note": "(stereo not drawn)", "Percent Effect": 10.58}
{"smiles": "O=C1NC(c2ccccc2)=N[C@@]12CC[C@@H]1CN(Cc3cccnc3)C[C@@H]12", "Percent Effect": 0.6919}
{"smiles": "Cc1cc(C)n(CCCNC(=O)C(C)NC(=O)CC2CCCCC2)n1", "note": "(stereo not drawn)", "Percent Effect": 122.8}
{"smiles": "CCc1ccc(C(=O)N2CCCC(n3cncn3)C2)o1", "note": "(stereo not drawn)", "Percent Effect": -14.61}
{"smiles": "O=C(NC[C@H]1OC[C@@H](NCc2ccccc2)[C@@H]1O)Nc1ccc(F)cc1", "Percent Effect": -15.63}
{"smiles": "O=C(NC[C@H]1CCCC[C@H]1O)c1ccc2nc(-c3ccco3)[nH]c2c1", "Percent Effect": 114.7}
{"smiles": "COc1ccccc1-c1nc(C(=O)N2CCOCC2)n2ccncc12", "Percent Effect": 98.47}
{"smiles": "O=C1NCCCCC1NS(=O)(=O)N1CCCCC1", "note": "(stereo not drawn)", "Percent Effect": 30.79}
{"smiles": "CCCC(=O)NCc1ccc(N2CCCCC2)cc1", "Percent Effect": -2.635}
{"smiles": "COc1ccc(CC(C)(O)CNC(=O)NCc2cccs2)cc1", "note": "(stereo not drawn)", "Percent Effect": -12.02}
{"smiles": "CC(C)CCN1CC2(CCCN(C(=O)NCc3cccs3)C2)CCC1=O", "note": "(stereo not drawn)", "Percent Effect": 1.307}
{"smiles": "CNCC(=O)N1CCC(c2cccc(Oc3ccccc3)n2)CC1", "Percent Effect": 178.2}
{"smiles": "Cc1nc(CN2CCC(CNC(=O)NCCC3CCC3)CC2)oc1C", "Percent Effect": -2e-14}
{"smiles": "c1ccc(-c2cnn3cc(CN4CCC5(CCO5)CC4)cnc23)cc1", "Percent Effect": -14.3}
{"smiles": "CC1=N[C@@]2(CC[C@@H]3CN(S(=O)(=O)CC(C)C)C[C@@H]32)C(=O)N1C", "Percent Effect": 16.54}
{"smiles": "COc1ccc(Cl)cc1CS(=O)(=O)CC(=O)NC(C)CCC(C)C", "note": "(stereo not drawn)", "Percent Effect": 2.702}
{"smiles": "Cn1cc(S(=O)(=O)N2CCCC2CC(=O)c2cccs2)cn1", "note": "(stereo not drawn)", "Percent Effect": -23.33}
{"smiles": "Cc1ccc(S(=O)(=O)N2C[C@@H]3C[C@@H](NC(=O)C(C)(C)C)[C@@H]3C2)cc1", "Percent Effect": -7.611}
{"smiles": "CC(=O)c1ccc(N2CCCC(CO)(Cc3ccccc3F)C2)nc1", "note": "(stereo not drawn)", "Percent Effect": -130}
{"smiles": "Cc1nc2cc(C3CCN(Cc4ccccc4F)C3)nn2c(O)c1C", "note": "(stereo not drawn)", "Percent Effect": 92.44}
{"smiles": "CN1CCc2cc(C(=O)N(C)C)c(NCC3CC3)nc2CC1.O=C(O)C(F)(F)F.O=C(O)C(F)(F)F", "Percent Effect": 92.24}
{"smiles": "CCc1nc2n(n1)CC(NCc1nc(Cc3ccccc3)no1)CC2", "note": "(stereo not drawn)", "Percent Effect": 105.9}
{"smiles": "CCc1ccc2nc(C)cc(C(=O)N[C@@H]3CNC[C@H]3O)c2c1", "Percent Effect": -12.87}
{"smiles": "Cc1cnn(CC(C)NCc2nc(-c3ccco3)no2)c1", "note": "(stereo not drawn)", "Percent Effect": 2.799}
{"smiles": "COC(=O)CCC(=O)N1CCC2(CN(Cc3ccccc3)C2)C1", "Percent Effect": 108.2}
{"smiles": "Cc1ncsc1CN(C)C(=O)CC1CCOc2ccccc21", "note": "(stereo not drawn)", "Percent Effect": 5.103}
{"smiles": "O=C(NC1CCC(C(=O)N2CCSCC2)CC1)N1CCC1", "note": "(stereo not drawn)", "Percent Effect": 3.195}
{"smiles": "Cc1nc(O)cc(CCNC(=O)C2CC(=O)N(CC(C)C)C2)n1", "note": "(stereo not drawn)", "Percent Effect": -0.9354}
{"smiles": "CC(NC(=O)c1cccc(CN2CCN(C)CC2)c1)c1nccs1", "note": "(stereo not drawn)", "Percent Effect": 12.68}
{"smiles": "COc1ccc2[nH]cc(-c3ccnc(N4CCC(C)CC4)n3)c2c1", "Percent Effect": 108.4}
{"smiles": "CC(O)CN1CCC(CN(C)Cc2cc(F)cc3cccnc23)CC1", "note": "(stereo not drawn)", "Percent Effect": -9.016}
{"smiles": "COCCOc1ccc(NC(=O)N2CCCC2c2ccncc2)cn1", "note": "(stereo not drawn)", "Percent Effect": -3.019}
{"smiles": "COCCN(C)c1ccc(NCc2ccsc2)nc1", "Percent Effect": -10.25}
{"smiles": "COCC(=O)NC[C@H]1OC[C@@H](NC2CCC(F)(F)CC2)[C@@H]1O", "Percent Effect": -6.952}
{"smiles": "Cc1cccc(OCCNC(=O)C(C)S(=O)(=O)C2CCCC2)c1", "note": "(stereo not drawn)", "Percent Effect": -6.282}
{"smiles": "CS(=O)(=O)N1CCN(C(=O)c2[nH]c3ccc(Cl)cc3c2Cl)CC1", "Percent Effect": -22.4}
{"smiles": "COCCN1C(=O)CC(c2cccnc2)C12CCN(C)CC2", "note": "(stereo not drawn)", "Percent Effect": 113.4}
{"smiles": "C=C(C)COc1cccc(C(=O)N2CCC3(CC2)CN(C)CCN3C)c1", "Percent Effect": -0.7727}
